# Assay results published in the antibiotic and cytotoxicity screens of Wong et al. (2023).
# Among all 39,000 compounds or so, about 3,300 (8.5%) were called active. This is one part of a sample in which actives are shown more often than they occur.
# Test system: HepG2
# Test: cytotoxicity call (relative viability < 0.9)
# Conditions: 10 µM
row,SMILES,cytotoxicity call
1,CO/N=C(\C(=O)N[C@@H]1C(=O)N2C(C(=O)O)=C(CSC(=O)c3ccco3)CS[C@H]12)c1csc(N)n1,inactive
2,C[C@@H]1CCCCO[C@@H](CN(C)Cc2ccc(C(F)(F)F)cc2)[C@@H](C)CN([C@H](C)CO)C(=O)c2cc(NC(=O)Nc3ccc(F)cc3)ccc2O1,inactive
3,CC(C)NC(=O)Nc1ccc2c(c1)CC(=O)N([C@@H](C)CO)C[C@H](C)[C@H](CN(C)Cc1ccc(Oc3ccccc3)cc1)O2,inactive
4,Cc1noc(C)c1NC(=O)Nc1cccc2c1O[C@@H](CN(C)S(=O)(=O)c1cn(C)cn1)[C@@H](C)CN([C@H](C)CO)C2=O,inactive
5,COCC(=O)Nc1ccc2c(c1)C(=O)N(C)C[C@H](OC)[C@H](C)CN(C(=O)Cc1cccnc1)[C@@H](C)CO2,inactive
6,COc1cccc(NC(=O)N[C@@H]2CC[C@H](CC(=O)N3CCOCC3)O[C@@H]2CO)c1,inactive
7,CC(C)NC(=O)N(C)C[C@@H]1Oc2c(NS(=O)(=O)c3cn(C)cn3)cccc2C(=O)N([C@@H](C)CO)C[C@H]1C,inactive
8,C[C@@H]1CN([C@H](C)CO)C(=O)c2cccc(NC(=O)Nc3ccc(F)cc3)c2O[C@@H]1CN(C)Cc1ccc(C(=O)Nc2ccccc2N)cc1,inactive
9,C[C@@H]1CN([C@@H](C)CO)C(=O)c2ccccc2-c2ccccc2CO[C@@H]1CN(C)S(=O)(=O)c1cn(C)cn1,inactive
10,C[C@H](CO)N1C[C@H](C)[C@H](CN(C)S(=O)(=O)c2ccc(F)cc2)Oc2ccc(NC(=O)c3ccncc3)cc2CC1=O,inactive
11,C[C@@H]1CN([C@@H](C)CO)C(=O)c2cc(NC(=O)CCN3CCOCC3)ccc2O[C@H]1CN(C)CC1CCCCC1,inactive
12,C[C@H](CO)N1C[C@H](C)[C@@H](CN(C)S(=O)(=O)c2ccc(Cl)cc2)OCCCC[C@H](C)Oc2ccc(NC(=O)CCC(F)(F)F)cc2C1=O,inactive
13,C/C=C/c1cnc2c(c1)C(=O)N([C@@H](C)CO)C[C@H](C)[C@@H](CN(C)S(=O)(=O)c1ccc(OC)cc1)O2,inactive
14,COc1ccc(NC(=O)Nc2ccc3c(c2)C(=O)N([C@H](C)CO)C[C@H](C)[C@H](CN(C)Cc2ccc(Cl)c(Cl)c2)O3)cc1,active
15,C[C@@H]1CN([C@@H](C)CO)C(=O)Cc2cc(NC(=O)Nc3ccc(C(F)(F)F)cc3)ccc2O[C@@H]1CN(C)C(=O)Nc1ccc(F)cc1,active
16,C[C@H](CO)N1C[C@H](C)[C@@H](CN(C)CC2CCCCC2)OCCCC[C@H](C)Oc2ccc(NS(=O)(=O)c3ccc(F)cc3)cc2C1=O,inactive
17,COc1ccc(S(=O)(=O)N(C)C[C@@H]2Oc3ccc(N(C)C)cc3C(=O)N([C@H](C)CO)C[C@@H]2C)cc1,inactive
18,Cc1cccc(CO)n1,inactive
19,O=C(C[C@H]1CC[C@H]2[C@@H](COC[C@@H](O)CN2S(=O)(=O)c2cccc(F)c2)O1)NCc1ccc2c(c1)OCO2,inactive
20,C[C@@H]1CCCCO[C@H](CN(C)CC2CCCCC2)[C@H](C)CN([C@@H](C)CO)C(=O)c2cc(NS(=O)(=O)c3ccc(Cl)cc3)ccc2O1,active
21,C[C@@H]1CCCCO[C@H](CN(C)C(=O)NC2CCCCC2)[C@@H](C)CN([C@@H](C)CO)C(=O)c2cc(NS(=O)(=O)c3cccs3)ccc2O1,inactive
22,CC(C)NC(=O)N(C)C[C@@H]1Oc2cc(C#Cc3cccc(F)c3)ccc2S(=O)(=O)N([C@@H](C)CO)C[C@@H]1C,inactive

row,SMILES,cytotoxicity call
1,C[C@H]1CCCCO[C@H](CN(C)C(=O)NC2CCCCC2)[C@@H](C)CN([C@@H](C)CO)C(=O)c2cc(NC(=O)NC3CCCCC3)ccc2O1,inactive
2,COc1ccc(S(=O)(=O)N(C)C[C@@H]2Oc3c(NC(=O)c4ccncc4)cccc3C(=O)N([C@@H](C)CO)C[C@H]2C)cc1,inactive
3,C[C@@H]1CN([C@H](C)CO)C(=O)c2cc(NC(=O)NC3CCCCC3)ccc2O[C@@H](C)CCCCO[C@@H]1CN(C)C(=O)NC1CCCCC1,inactive
4,CC(C)NC(=O)N(C)C[C@@H]1Oc2ccc(NC(=O)Nc3ccc4c(c3)OCO4)cc2CC(=O)N([C@H](C)CO)C[C@H]1C,inactive
5,Nc1ncn(C(=O)c2ccccc2)n1,inactive
6,O=C1O[C@@H](c2ccccc2)[C@@H](c2ccccc2)N2[C@@H](c3ccc(OCCO)cc3)[C@]3(C(=O)Nc4ccc(C#CC5=CCCCC5)cc43)[C@@H](C(=O)NC[C@H](O)c3ccccc3)[C@H]12,active
7,Cc1sc(Nc2ccccc2)nc1-c1ccc(Cl)cc1,active
8,C[C@H]1CN([C@@H](C)CO)C(=O)Cc2cc(NC(=O)c3ccncc3)ccc2O[C@@H]1CN(C)Cc1ccc(-c2ccccc2)cc1,inactive
9,COc1ccc(NC(=O)Nc2ccc3c(c2)[C@H]2C[C@H](CC(=O)NCc4ccncc4)O[C@@H](CO)[C@H]2O3)cc1,inactive
10,COc1ccc(NC(=O)Nc2ccc3c(c2)C(=O)N([C@H](C)CO)C[C@H](C)[C@H](CN(C)S(=O)(=O)c2ccc(C)cc2)OCCCC[C@@H](C)O3)cc1,inactive
11,C[C@@H]1CCCCO[C@H](CN(C)Cc2ccc3c(c2)OCO3)[C@H](C)CN([C@@H](C)CO)C(=O)c2cc(NC(=O)Nc3ccc4c(c3)OCO4)ccc2O1,active
12,Cc1c[nH]c2ccccc12,inactive
13,CC(C)N(C)C(=O)c1cccc(NC(=O)c2ccncc2)c1OCCCN(C)Cc1ccc(Oc2ccccc2)cc1,inactive
14,C[C@H]1CN([C@@H](C)CO)C(=O)c2cc(NC(=O)c3ccncc3)ccc2O[C@@H]1CN(C)Cc1ccc(Oc2ccccc2)cc1,inactive
15,CNC(=O)c1c(O)c2ccccc2[nH]c1=O,inactive
16,Cc1noc(C)c1NC(=O)N[C@H]1C=C[C@@H](CC(=O)N2CCN(C)CC2)O[C@@H]1CO,inactive
17,C[C@@H]1CN([C@H](C)CO)C(=O)c2cc(NC(=O)Cc3ccccc3)ccc2O[C@H]1CN(C)Cc1ccc(C(F)(F)F)cc1,inactive
18,CC(C)NC(=O)N(C)C[C@@H]1OCCCC[C@@H](C)Oc2ccc(NC(=O)Nc3ccc(F)cc3)cc2C(=O)N([C@H](C)CO)C[C@H]1C,inactive
19,"CC(C)=CCCC(C)=CCCC(C)=CCO [trans,trans-FARNESOL ]",inactive
20,C[C@@H]1CN([C@H](C)CO)C(=O)Cc2cc(NC(=O)Nc3ccc4c(c3)OCO4)ccc2O[C@H]1CN(C)Cc1ccc(C(F)(F)F)cc1,active
21,C[C@@H]1CN([C@H](C)CO)C(=O)c2cc(NC(=O)Nc3ccc(C(F)(F)F)cc3)ccc2O[C@@H](C)CCCCO[C@H]1CN(C)C,inactive
22,COc1ccc(NC(=O)N(C)C[C@@H]2Oc3c(NC(=O)C4CC4)cccc3C(=O)N([C@@H](C)CO)C[C@H]2C)cc1,inactive

row,SMILES,cytotoxicity call
1,NCc1ccc2c(c1)CCO2,inactive
2,C[C@@H]1CCCCO[C@H](CN(C)C(=O)Nc2ccc(C(F)(F)F)cc2)[C@H](C)CN([C@H](C)CO)C(=O)c2cc(NS(=O)(=O)c3ccc(F)cc3)ccc2O1,active
3,CC(C)NC(=O)N(C)C[C@@H]1Oc2ccc(NC(=O)Cc3ccccc3)cc2CC(=O)N([C@@H](C)CO)C[C@@H]1C,inactive
4,O=C(C[C@@H]1CC[C@@H]2[C@H](COC[C@H](O)CN2Cc2cc(F)ccc2F)O1)N[C@@H]1CCN(Cc2ccccc2)C1,inactive
5,CCS(=O)(=O)Nc1ccc2c(c1)C(=O)N(C)[C@@H]1CC[C@H](CC(=O)N[C@H]3CCN(Cc4ccccc4)C3)O[C@H]1CO2,inactive
6,C[C@@H]1CCCCO[C@@H](CN(C)C(=O)Nc2cccc3ccccc23)[C@@H](C)CN([C@H](C)CO)C(=O)c2cc(NS(=O)(=O)c3ccc(Cl)cc3)ccc2O1,inactive
7,Cc1ccc(S(=O)(=O)Nc2ccc3c(c2)C(=O)N([C@@H](C)CO)C[C@@H](C)[C@@H](CN(C)Cc2ccc(C(F)(F)F)cc2)OCCCC[C@H](C)O3)cc1,inactive
8,Cc1ccc(S(=O)(=O)N(C)C[C@@H]2Oc3ccc(NS(=O)(=O)c4c(C)noc4C)cc3CC(=O)N([C@@H](C)CO)C[C@H]2C)cc1,inactive
9,CC1(C)CC(=O)c2c(C(F)(F)F)nn(-c3ccc(C(N)=O)c(N[C@H]4CC[C@H](OC(=O)CN)CC4)c3)c2C1,active
10,C[C@H](CO)N1C[C@H](C)[C@@H](CN(C)CC2CC2)Oc2ccc(NC(=O)CCN3CCOCC3)cc2CC1=O,inactive
11,C=CCOC(=O)[C@@H]1[C@H]2C(=O)O[C@H](c3ccccc3)[C@H](c3ccccc3)N2[C@H](c2ccc(OCCOC(=O)[C@H]3C[C@H]4C(=O)N[C@@H](CC(C)C)C(=O)N4[C@H]3c3ccc(O)cc3)cc2)[C@@]12C(=O)Nc1ccc(I)cc12,inactive
12,CC(C)NC(=O)N(C)C[C@@H]1Oc2ccc(NS(=O)(=O)c3ccc(Cl)cc3)cc2CC(=O)N([C@@H](C)CO)C[C@H]1C,inactive
13,COc1ccc(NC(=O)N(C)C[C@@H]2Oc3c(NC(=O)c4cc(C)nn4C)cccc3C(=O)N([C@@H](C)CO)C[C@H]2C)cc1,inactive
14,COc1ccc(NC(=O)N(C)C[C@H]2OCCCC[C@H](C)Oc3ccc(NC(=O)Nc4ccccc4)cc3C(=O)N([C@@H](C)CO)C[C@@H]2C)cc1,inactive
15,COC(=O)c1cccc(C(=O)OC)n1,inactive
16,Cc1noc(C)c1S(=O)(=O)Nc1ccc2c(c1)CC(=O)N([C@H](C)CO)C[C@H](C)[C@@H](CN(C)Cc1ccc(Oc3ccccc3)cc1)O2,active
17,C[C@@H]1CN([C@H](C)CO)C(=O)Cc2cc(N(C)C)ccc2O[C@@H]1CN(C)S(=O)(=O)c1ccc(Cl)cc1,inactive
18,C[C@@H]1CN([C@@H](C)CO)C(=O)Cc2cc(NC(=O)Nc3ccc(C(F)(F)F)cc3)ccc2O[C@@H]1CN(C)C(=O)NC1CCCCC1,active
19,CC(C)NC(=O)Nc1ccc2c(c1)C(=O)N([C@@H](C)CO)C[C@@H](C)[C@@H](CN(C)C(=O)Nc1ccccc1)OCCCC[C@H](C)O2,inactive
20,C[C@@H]1CN([C@H](C)CO)S(=O)(=O)c2ccc(C#Cc3ccncc3)cc2O[C@@H]1CN(C)S(=O)(=O)c1ccc(F)cc1,active
